Bioassay records (PubChem BioAssay)
A selection: hits, their analogues and other compounds. The true share with any hit is near 19%.
Shiga inhibitor = Shiga toxin inhibition | inhibition, % at 38.7 µM | hit rate 9.2% among 290,000 | AID 2315 | Vero cells, Shiga toxin protein synthesis inhibition reporter; in the data active = inhibition mostly above about 28%, no sharp cut-off; inactive = mostly below about 43%
Pf growth 48h = P. falciparum growth inhibition at 48 hours (one generation); P. falciparum luciferase growth in erythrocytes, 48 h; Potency, µM (doses to about 28.7 µM), most hits filed as inhibitors; hit rate 5.9% among 310,000
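A one-generation exposure of luciferase-tagged malaria parasites in RPMI 1640/Albumax erythrocyte culture, 37 C and 5% CO2. Inhibition is inferred from decreased luminescence after adding detection reagent.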
CHX counter = counter-screen for Shiga toxin inhibitors: cycloheximide protein synthesis inhibition; cell reporter, cycloheximide protein synthesis inhibition counterscreen; max response, %; hit rate 12% among 300,000; AID 2314; in the data active = max response mostly above about 13%, no sharp cut-off; inactive = mostly below about 14%; note: read at 38.3 µM for the half of the compounds with a filed dose
AMA1 RON2 block = disrupts binding of P. falciparum AMA1 to RON2; AlphaScreen AMA1-biotinylated RON2 peptide binding; Potency, µM (doses to about 58.2 µM), most hits filed as inhibitors; hit rate 0.2% among 360,000; AID 720542; note: nearly all actives have a fitted effect of over 45% in size
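AMA1 (3D7) with his tag at 25 nM final met compounds first, then biotinylated RON2 peptide at 25 nM; detection used donor plus acceptor beads, 10 µg/mL apiece, read by AlphaScreen after 30 min at room temperature.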
SARS PLpro yeast = SARS-CoV PLP inhibition in yeast; hit rate 0.19% among 330,000; Potency, µM (titrated, usually from 32.9 µM), actives largely listed as activators; S. cerevisiae expressing SARS-CoV PLpro, growth rescue; calls by dose curve; note: nearly all actives have a fitted effect of over 55% in size
Pf growth 96h = P. falciparum growth inhibition at 96 hour, primary screen for plastid delayed-death inhibitors; P. falciparum luciferase reporter growth, 96 h; Potency, µM (top dose mostly 28.7 µM), hits mostly inhibitors; hit rate 6.9% among 320,000
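96 h incubation, 37 C, 5% CO2, of luciferase-reporter P. falciparum-infected RBCs (2% hematocrit, 0.05% parasitemia final) with test compounds; endpoint luminescence.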
Of the large screens only hits and unclear results are named; the others gave an inactive call. Unless noted, calls come from the whole dose curve; as a rule, active = well fitted curve in the direction sought with a large enough effect; inconclusive = small, poorly fitted or top-dose-only effect, or another doubt; inactive = no such curve, though single readings can be large; an effect the other way counts as inactive or inconclusive.

COc1ccc(N2CCN(C(=O)Cc3ccc(Cl)cc3)CC2)cc1	AMA1 RON2 block 18µM
CN(C)S(=O)(=O)c1ccc(NC(=O)Cc2ccc(S(=O)(=O)N3CCOCC3)s2)cc1	Pf growth 48h inconclusive, AMA1 RON2 block inconclusive, Pf growth 96h 9.3µM
Cc1ccc(C2=NS(=O)(=O)N(C)C(C(=O)Nc3ccc(F)cc3F)=C2)cc1	Shiga inhibitor 15.6
O=C(Nc1cccc(C(=O)NC2CC2)c1)c1ccccc1	none (no result: Shiga inhibitor, Pf growth 48h, CHX counter, SARS PLpro yeast, Pf growth 96h)
CCC(=O)N1N=C(c2ccc(Cl)cc2)CC1c1ccco1 (centres undefined)	none
Cc1cc(Br)c(OCc2ccc(C(=O)N/N=C3\CC4CC=CC34)cc2)c(Br)c1 (centres undefined)	Pf growth 48h 10.4µM, Pf growth 96h inconclusive
COc1cccc(C(NC(C)=O)c2nc(-c3cccc(F)c3)cs2)c1 (centres undefined)	none (no result: Shiga inhibitor, Pf growth 48h, CHX counter, SARS PLpro yeast, Pf growth 96h)
COc1ccc(CNC(=O)C2CCN(S(=O)(=O)c3ccc4c(c3)CC(C)N4C(=O)C3CC3)CC2)cc1 (centres undefined)	Pf growth 48h inconclusive, Pf growth 96h 15µM
Cc1ccc2cc(NC(=O)c3ccccc3)ccc2n1	Shiga inhibitor 67, CHX counter 47
O=c1c2ccccc2ncn1Cc1ccc(Cl)cc1	Pf growth 96h inconclusive
CCN(CC)C(=O)COc1ccc2oc(-c3ccco3)cc(=O)c2c1	Pf growth 48h inconclusive, CHX counter 19, Pf growth 96h inconclusive
O=C1C(=Cc2cccs2)Oc2ccccc21	none (no result: Shiga inhibitor, Pf growth 48h, CHX counter, SARS PLpro yeast, Pf growth 96h)
O=C(NCCCn1cccn1)C1CCC(=O)N(CCc2ccccc2)C1 (centres undefined)	none
CC(C)c1cc(C(=O)NCc2ccc(F)cc2)c(N)s1	none (no result: Shiga inhibitor, Pf growth 48h, CHX counter, SARS PLpro yeast, Pf growth 96h)
CC(=O)Nc1ccc2nc(-c3ccccc3)cn2c1	Shiga inhibitor 107.1, CHX counter 40.4
Cc1ccc2c(c1)C1(C=CC(=O)C=C1)CC(=O)N2C	none (no result: Pf growth 48h, AMA1 RON2 block, SARS PLpro yeast, Pf growth 96h)
O=C(Nc1ccc([N+](=O)[O-])cc1)N1CCCCC1	Pf growth 96h 8.28µM
O=C(O)Cc1sc(N/N=C\c2ccncc2)nc1-c1ccccc1	Pf growth 48h inconclusive, Pf growth 96h inconclusive
CCOc1ccccc1CNC(=O)CCc1cn(CC)c2ccccc12	Pf growth 48h 15µM
COC(=O)c1c(-c2c(Cl)cccc2Cl)noc1NC(=O)NN1CCOCC1	Pf growth 48h 13µM, Pf growth 96h 1.3µM
COc1ccc(-c2c(-c3ccc4c(c3)OCO4)noc2C)cn1	Shiga inhibitor 67, CHX counter 25
CC1CCCN(c2nc(-c3cccnc3)nc3scc(-c4ccccc4)c23)C1 (centres undefined)	Shiga inhibitor 51, CHX counter 21, Pf growth 96h inconclusive
CCOc1ccc(C(=S)NC2CCCCC2)cc1OCC	Pf growth 96h inconclusive
COc1cccc(OC)c1C(=O)NCc1ccco1	none (no result: Shiga inhibitor, Pf growth 48h, CHX counter, SARS PLpro yeast, Pf growth 96h)
Cc1ccc(S(=O)(=O)N(C)CC(=O)Nc2ccc3c(c2)OCO3)cc1	none
Cc1sc(NC(=O)C2=COCCO2)nc1-c1ccc(F)cc1	Pf growth 48h inconclusive, Pf growth 96h inconclusive (no result: Shiga inhibitor, CHX counter)
CCOc1ccc(CCNC(=O)COC(=O)c2cccc(S(=O)(=O)N3CCCCC3)c2)cc1OCC	none (no result: Shiga inhibitor, CHX counter)
Cc1ccc(CNC(=O)[C@H](C)[C@H]2C[C@]2(C)[C@H](NC(=O)OCc2ccccc2)c2ccccc2)o1	Pf growth 48h inconclusive, Pf growth 96h inconclusive
Cc1cnc(C(=O)NNC(=O)c2ccc(Br)cc2)cn1	Pf growth 48h 11.7µM, Pf growth 96h inconclusive (no result: Shiga inhibitor, CHX counter)
COc1ccc(OC)c(-c2cc(C(=O)Nc3c(C)nn(Cc4ccccc4Cl)c3C)no2)c1	Pf growth 48h 13.1µM
Fc1ccccc1CCNCc1cccc2ccccc12	CHX counter 17.8
CC[C@]12c3[nH]c4ccccc4c3CCN1C(=O)C(CC(=O)NC/C=C(\C)CCC=C(C)C)C[C@@H]2C(=O)N1CCN(C(=O)c2ccco2)CC1 (some centres undefined)	none (no result: Shiga inhibitor, Pf growth 48h, CHX counter, Pf growth 96h)
Cc1ccc(S(=O)(=O)N2CCCCC2)cc1NC(=O)Nc1ccc(Cl)cc1Cl	none
CC(=O)Nc1ccccc1-c1nc2ccc(C(=O)N3CCN(c4cccc(C)c4)C(C)C3)cc2[nH]c1=O (centres undefined)	Pf growth 96h 6.6µM (no result: Pf growth 48h)
Cc1ccc(NC(=O)c2cc(-n3cnnc3)ccc2Cl)c(C)c1	Pf growth 96h inconclusive
CC1(C)Cc2c(cnn2-c2ccc(F)cc2)C(NC(=O)c2ccc(=O)oc2)C1 (centres undefined)	Pf growth 48h inconclusive, CHX counter 22, Pf growth 96h inconclusive
Cc1cnc(C(=O)N(c2ccccc2)C(c2ccccc2)c2nc3ccccc3[nH]2)cn1 (centres undefined)	none (no result: Shiga inhibitor, Pf growth 48h, CHX counter, SARS PLpro yeast, Pf growth 96h)
COCC(=O)Nc1ccc(OC)c(Cl)c1	none
CCCCCNC(=O)c1c[nH]c2ccc(S(=O)(=O)N3CCC4(CC3)OCCO4)cc2c1=O	Pf growth 48h 13µM
COC(=O)C[C@H]1CC[C@@H](NS(=O)(=O)c2ccc(C)cc2)[C@@H](CO)O1	none (no result: Shiga inhibitor, Pf growth 48h, CHX counter, SARS PLpro yeast, Pf growth 96h)
Cc1cc(=O)[nH]c(N/N=C/c2ccccc2Cl)n1	Pf growth 96h inconclusive
O=C(c1ccco1)c1cn(Cc2ccc(Cl)cc2)c2ccccc12	CHX counter 22.7 (no result: Pf growth 48h)
CC1CCCN(C(=O)CCc2nnc(-c3ccc4c(c3)OCO4)o2)C1 (centres undefined)	Shiga inhibitor 101, CHX counter 37, Pf growth 96h inconclusive
O=C(Nc1nc(-c2ccccc2)cs1)c1cccs1	Shiga inhibitor 123, CHX counter 88
COc1ccc(-c2nn(-c3ccccc3)cc2/C=N/NC(=O)c2cccc(S(=O)(=O)Nc3ccccc3Cl)c2)cc1	Pf growth 48h 9.28µM, Pf growth 96h 2.94µM
Cc1ccc2c(c1)C1CN(C)CCC1N2S(=O)(=O)c1cc(C(F)(F)F)ccc1Cl (centres undefined)	Pf growth 48h 9.3µM (no result: Shiga inhibitor, CHX counter)
C=CCc1ccc(OCCOc2cccc3cccnc23)c(OC)c1	Pf growth 48h inconclusive
CCO[C@@H]1OC(C(=O)NCc2nc3ccccc3[nH]2)=C[C@H](c2csc3ccccc23)[C@H]1CCCO	Pf growth 48h inconclusive, Pf growth 96h 13µM
COc1ccc([N+](=O)[O-])cc1NC(=O)c1cc(C)c(C)o1	none
COC(=O)C1=C(C)N(Cc2ccc(OC)c(OC)c2)C(=O)C1	Pf growth 48h 13µM, Pf growth 96h inconclusive
CCn1ccc(C(=O)Nc2ccc(Cl)cn2)n1	CHX counter 39 (no result: Pf growth 48h)
c1ccc(OCCSc2nnc3sc4ccccc4n23)cc1	Shiga inhibitor 44.8
CCC(C)(C)NC(=O)CN(Cc1ccc2c(c1)OCO2)C(=O)CCC(=O)Nc1ccccn1	Pf growth 48h inconclusive
CCOc1cc(C(c2c(C)[nH][nH]c2=O)c2c(C)[nH][nH]c2=O)cc(Br)c1OC	none
Cc1ccc([C@H]2C[C@@H](n3cc(COC(=O)c4ccccc4)nn3)[C@H](O)CN2Cc2cccs2)cc1	none (no result: Shiga inhibitor, Pf growth 48h, CHX counter, SARS PLpro yeast, Pf growth 96h)
